Experimental findings from PubChem BioAssay (NCATS) are described below.

Results filed as inconclusive are left out. A call without a number means that no potency is given here. Calls of active or inactive are those of the source. Calls come from the whole dose curve; as a rule, active = well fitted inhibition curve with a large enough effect; inconclusive = small, poorly fitted or top-dose-only effect; inactive = flat fitted curve, though single readings scatter.

In the assay the target is Calcium and integrin-binding protein 1 (Homo sapiens) (UniProt Q99828). Briefly: Primary qHTS for Identification of Calcium Integrin Binding Protein 1 (CIB1) Competitor (AID 1508620). Note: top concentration of the series differs between compounds. Conditions: CIB1-GST / FITC-alphaIIb peptide fluorescence polarization; series mostly up to 114 µM. In short, it runs like this: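 Fluorescence polarization competition: GST-tagged CIB1 (1 uM final) preincubated with compound 15 min at room temperature, then FITC-labelled alphaIIb peptide (100 nM final) added. After 15 min at room temperature, polarization read at Ex 480/Em 540.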
Chain of Calcium and integrin-binding protein 1 (Homo sapiens) (Q99828 whole entry, looked up): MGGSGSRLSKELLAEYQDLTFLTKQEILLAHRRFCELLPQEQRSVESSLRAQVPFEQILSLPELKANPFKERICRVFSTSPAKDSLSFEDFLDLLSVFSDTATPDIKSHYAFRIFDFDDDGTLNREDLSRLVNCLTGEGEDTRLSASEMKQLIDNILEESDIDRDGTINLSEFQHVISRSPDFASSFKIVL
In general terms: Quantitative high-throughput screening tests each substance at several concentrations.
Take `COc1ccc(C2=Nn3c(nnc3-c3ccc(OC)c(OC)c3)SC2)cc1`: the Potency entry is “inactive”.

For the molecule `NC(=O)C1CCN(c2nccc(-c3ccc4c(c3)OCCCO4)n2)CC1`, the Potency result is “inactive”. With `Cc1ccnc(NC(=S)N2CCN(c3ccc(C(F)(F)F)cc3)CC2)c1`, the Potency entry is “inactive”.

As for `CCCn1c(C)nc2c(NCCN(CC)CC)nc(C)nc21`, the Potency result was “inactive”.

As for `COc1ccc(CN(Cc2ccccc2)C(=O)c2ccccc2O)cc1COc1ccc(NC(C)=O)cc1`, the Potency result is “inactive”.

For `Cc1cc2c(s1)c1cnn(Cc3c(Cl)cccc3Br)c(=O)c1n2C`, the Potency entry was “inactive”. Consider `CC(=O)N1CCc2cc(-c3nc(NC(=O)Cc4ccc5c(c4)OCO5)sc3C)ccc21`, for which the Potency result was “inactive”.

Take `CCC(=O)NC(c1ccco1)c1cc(Cl)c2cccnc2c1O` (stereo not given): the Potency entry is “inactive”. Regarding `O=S(=O)(Nc1nccs1)c1ccc(NCc2cc(F)ccc2O)cc1`, the Potency result is “inactive”.

With `Cc1cc2c(s1)c1cnn(Cc3cc(C(F)(F)F)cc(Cl)c3F)c(=O)c1n2C`, the Potency entry was “inactive”. On to `Cc1cc(C)nc(NC(=S)N2CCN(S(=O)(=O)c3cccc(C(F)(F)F)c3)CC2)c1`, for which the Potency entry is “inactive”. In the case of `Cn1c2cc(Br)sc2c2cnn(Cc3c(F)cccc3Cl)c(=O)c21`, the Potency entry was “inactive”. Consider `Cc1cc(-c2nnc3n2CCCCC3)c(C)n1-c1ccc(C#N)cc1`, for which the Potency entry was “inactive”. `COc1ccc(C2Nc3ccccc3C(=O)N2Cc2ccc(C(F)(F)F)cc2)cc1COc1ccc(NC(C)=O)cc1` (stereo not given): the Potency result was “inactive”.

Take `O=C1c2ccccc2NC(c2ccc(-c3ccc(F)cc3)o2)N1O` (stereo not given): the Potency result was “inactive”. For `O=C(NCCc1nc2ccccc2n1CCO)C1CCCCC1`, the Potency result was “inactive”. With `NC1CCN(c2nc(-c3ccc(Br)cc3)cs2)CC1`, the Potency result was “inactive”.

`O=C1c2ccccc2C(=O)N1C1CCCCC1`: the Potency entry is “inactive”.

`O=C(O)c1cccc(-c2noc(-c3cccc(Cl)c3)n2)c1`: the Potency entry was “inactive”. Turning to `CNc1oc(-c2ccc(F)cc2)nc1C#N`, the Potency result was “inactive”. Consider `CN(CCc1cccs1)c1ncnc2ccc(-c3ccc4c(c3)OCO4)cc12`, for which the Potency result is “inactive”. Consider `COc1ccc(C2NC(=O)c3ccccc3N2)cc1COc1ccc(NC(C)=O)cc1` (stereo not given), for which the Potency result was “inactive”. With `O=C1c2ccccc2C(=O)N1Cc1ccccn1`, the Potency result was “inactive”. Turning to `COc1cccc(CNc2ccc(S(=O)(=O)Nc3cccs3)cc2)c1O`, the Potency result was “inactive”. Consider `Cn1nnnc1Sc1ncnc2scc(-c3cccc(C#N)c3)c12`, for which the Potency entry was “inactive”.

Take `Cc1ccc(NC(=O)Nc2nnc(-c3ccncc3)s2)cc1C`: the Potency result was “inactive”.

Consider `Cc1ccc(CNc2ncnc3ccc(-c4ccoc4)cc23)o1`, for which the Potency result was “inactive”. In the case of `CCCCN(C)C(=O)Cn1nc(-c2ccc(C(F)(F)F)cc2)ccc1=O`, the Potency result is “inactive”. With `O=C(Nc1ccc(-c2ccccc2)nc1)c1cccs1`, the Potency result is “inactive”.

For `CC(=O)Nc1cccc(OCc2cccc(C3Nc4ccccc4C(=O)N3Cc3ccco3)c2)c1` (stereo not given), the Potency entry was “inactive”. For `CN1CCN(c2nn3c(=O)c4ccccc4nc3s2)CC1` the value was “inactive”; for `c1nc(NCCCN2CCOCC2)c2cc(-c3ccc4c(c3)OCO4)ccc2n1`, “inactive”; for `Cc1cnc(-c2ccccc2C(C)C)nc1NCC1CCN(c2cccnc2)CC1`, “inactive”. Regarding `CC1=C(C(=O)Nc2ccc(C)cc2)C(c2ccccc2Br)N=C(Nc2nc3ccccc3o2)N1` (stereo not given), the Potency result was “inactive”. In the case of `O=C(OCC#CCSc1nnc(-c2cccc3ccccc23)o1)c1cccc2[nH]ccc12`, the Potency result is “inactive”. In the case of `Cc1cc2c(s1)c1cnn(Cc3cc(Cl)ccc3F)c(=O)c1n2C` it was “inactive”; in that of `O=C1Cc2cc(S(=O)(=O)N3CCN(c4ccc(CO)cc4)CC3)ccc2N1`, “inactive”; in that of `CC(C)(C)OC(=O)NCc1nnc(-c2cc3ccccc3[nH]2)s1`, “inactive”. In the case of `Cc1cc(C)nc(NC(=S)N2CCN(c3cncc4ccccc34)CC2)c1` it was “inactive”. Consider `CC(C)(C)OC(=O)NCCOCCOCCOc1cccc(-n2ncc3c2CCCC3NC(=O)c2ccccn2)c1` (stereo not given), for which the Potency entry is “inactive”.
